Data taken from PubChem BioAssay AID1159580 (chemical genetic matrix, 2015).
The campaign covered roughly 5,500 compounds. About 2,000 (36%) were called active. About 18% were inconclusive and are not listed. No stated cut-off is given here; in the data, active means normalized growth mostly below about 0.91 (no sharp cut-off); inconclusive means no clear call, values can overlap the other calls; inactive means mostly above about 0.92. Some of the results follow.

Experiment: chemical genetic growth profiling, strain panel (AID 1159580);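 further: tested at 20 µM; growth read once vehicle control cultures reached saturation at 30 °C; 1 = growth at the plate median or of vehicle wells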
Settings: S. cerevisiae deletion strains, growth OD

Measured: normalized growth

Cc1nn(C)c(C)c1[N+](=O)[O-]
inactive: locus YAL013W, strain DEP1, stronger effect = lower value 0.996 | locus YBR229C, strain ROT2, stronger effect = lower value 1.03 | locus YDL101C, strain DUN1, stronger effect = lower value 0.992 | locus YDL134C, strain PPH21, stronger effect = lower value 1 | locus YDR150W, strain NUM1, stronger effect = lower value 0.939 | locus YEL061C, strain CIN8, stronger effect = lower value 1 | locus YGR078C, strain PAC10, stronger effect = lower value 0.999 | locus YGR229C, strain SMI1, stronger effect = lower value 1.01 | locus YHR030C, strain SLT2, stronger effect = lower value 1.01 | locus YHR087W, strain rtc3, stronger effect = lower value 1.02 | locus YJR043C, strain POL32, stronger effect = lower value 0.997 | locus YJR075W, strain HOC1, stronger effect = lower value 0.988 | locus YKL190W, strain CNB1, stronger effect = lower value 1 | locus YLR039C, strain RIC1, stronger effect = lower value 0.998 | locus YLR058C, strain SHM2 (second series), stronger effect = lower value 1.01 | locus YLR085C, strain ARP6, stronger effect = lower value 1.02 | locus YLR262C, strain YPT6, stronger effect = lower value 0.993 | locus YML094W, strain GIM5, stronger effect = lower value 0.994 | locus YMR219W, strain ESC1, stronger effect = lower value 1.02 | locus YMR307W, strain GAS1, stronger effect = lower value 0.994 | locus YNL128W, strain TEP1, stronger effect = lower value 1.01 | locus YNL153C, strain GIM3, stronger effect = lower value 1 | locus YNL298W, strain CLA4 (second series), stronger effect = lower value 1.01 | locus YNL322C, strain KRE1, stronger effect = lower value 0.996 | locus YNR030W, strain Alg12, stronger effect = lower value 1.02 | locus YOL006C, strain TOP1, stronger effect = lower value 1.05 | locus YPL055C, strain LGE1, stronger effect = lower value 0.867 | locus YPL241C, strain CIN2, stronger effect = lower value 1 | locus YPR135W, strain CTF4, stronger effect = lower value 1.03
